Source: PubChem (National Center for Advancing Translational Sciences (NCATS))
D3 antag: D3 dopamine receptor (human) antagonism | P35462 | D3R cells, DiscoveRx beta-arrestin luminescence, antagonist mode; hits give low values | max response, negative = inhibition, % | 2.5% of 360,000 active | AID 652054; in the data active = max response below about -50%
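Cells plated overnight at 1500 cells/well, then exposed to library compounds with dopamine controls for 90 minutes at 37 degrees C. DiscoveRx reagent added for 30–60 minutes at room temperature; luminescence read, quantitative HTS format.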
TSHR antag: human thyrotropin receptor antagonism; P16473; TSHR-expressing cells, TSH-stimulated cAMP HTRF, 2 h; hits give low values; activity change, negative = inhibition, % at 11.5 µM; 0.2% of 330,000 active;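 active = activity change below a set negative limit, meaning inhibition stronger than a set level, cut at about -70% in these data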
Target sequence (P16473 whole entry, looked up): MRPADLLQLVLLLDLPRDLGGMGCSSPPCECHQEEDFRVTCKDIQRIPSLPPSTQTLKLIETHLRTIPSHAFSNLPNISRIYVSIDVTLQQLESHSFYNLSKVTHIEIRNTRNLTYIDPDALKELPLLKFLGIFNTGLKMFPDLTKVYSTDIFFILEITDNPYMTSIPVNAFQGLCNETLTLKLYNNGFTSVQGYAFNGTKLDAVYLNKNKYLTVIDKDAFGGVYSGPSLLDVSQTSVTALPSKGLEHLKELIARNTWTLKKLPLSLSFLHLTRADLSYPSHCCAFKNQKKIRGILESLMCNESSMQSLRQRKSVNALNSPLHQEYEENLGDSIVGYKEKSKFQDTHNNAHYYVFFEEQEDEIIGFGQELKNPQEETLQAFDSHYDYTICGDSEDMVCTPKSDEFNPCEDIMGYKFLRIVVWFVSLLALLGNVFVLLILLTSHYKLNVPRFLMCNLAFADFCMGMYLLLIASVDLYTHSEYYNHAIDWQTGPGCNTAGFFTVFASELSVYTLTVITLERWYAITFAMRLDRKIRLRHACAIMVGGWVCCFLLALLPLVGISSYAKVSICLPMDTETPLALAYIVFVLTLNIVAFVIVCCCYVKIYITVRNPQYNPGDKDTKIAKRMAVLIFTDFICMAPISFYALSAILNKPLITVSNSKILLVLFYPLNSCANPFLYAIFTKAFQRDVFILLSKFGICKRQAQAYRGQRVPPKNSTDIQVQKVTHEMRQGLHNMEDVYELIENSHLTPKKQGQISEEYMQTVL
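Competitive HTRF cAMP read-out (cryptate anti-cAMP antibody, cAMP-d2; 30 min, room temperature) in freshly harvested TSHR cells. Compounds added before TSH at EC80 (4nM final), followed by 2 hours' incubation at 37 deg C.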
B2AR arrestin: recruits beta-arrestin to the human beta2-adrenergic receptor. beta-arrestin recruitment to beta2AR, cell-based reporter. Potency, µM (doses to about 46.1 µM), actives largely listed as activators. AID 492947. P07550. 0.02% of 330,000 active; active = well fitted activation curve with a large enough effect; note: nearly all actives have a fitted effect of over 65% in size
DRD3 agonist: D3 dopamine receptor (human) agonism; P35462; D3R DiscoveRx beta-arrestin cells, luminescence, 90 min; max activation, %; 0.58% of 410,000 active; in the data active = max activation above about 30%
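Agonist-mode cell screen: cells plated at 1500/well and incubated overnight at 37 °C, then exposed to library compounds for 90 min at 37 °C. Detection reagent was added for 30–60 min at room temperature, and luminescence was read.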
Large screens that a line does not name were inactive; ! = not confirmed by another sample. Hits are enriched below; roughly 2.9% of the tested compounds scored in any of these assays.

COc1ccc(Br)cc1/C(C)=N/NC1=NCCN1	D3 antag -52
COC(=O)c1cc2nc(-c3ccc(OC)c(OC)c3)cc(C(F)(F)F)n2n1	D3 antag -70
Cc1ccc(S(=O)(=O)NC2=C(N3CCN(c4ccccc4F)CC3)C(=O)c3ccccc3C2=O)cc1	D3 antag -67.3!
Cc1ccc(OCC(=O)NCCN2CCCC2)cc1	none
C=C(C)[C@@H]1CC=C(CN2CCN(Cc3ccccc3)CC2)CC1	D3 antag -65
Cc1ccc(C)c(NC(=O)Cn2cc(S(=O)(=O)Cc3cccc(Cl)c3)c3ccccc32)c1	none (no result: D3 antag, TSHR antag, B2AR arrestin)
Cc1ccc(C)c(Cn2c(C3CC(=O)N(c4ccccc4C)C3)nc3ccccc32)c1 (centres undefined)	none (no result: D3 antag, TSHR antag, B2AR arrestin)
COc1cc(Cl)c(CNC[C@H]2O[C@@H](n3ccc(=O)[nH]c3=O)[C@H](O)[C@@H]2O)c(Cl)c1O	none (no result: TSHR antag, B2AR arrestin)
OC(c1ccccc1)(c1ccccc1)C1CCN(CCCOc2cccc(OC(F)(F)F)c2)CC1	D3 antag -80.5 (no result: TSHR antag, B2AR arrestin)
COc1cc(NC(=O)CN2CCN(CC(=O)Nc3ccc(F)cc3)CC2)cc(OC)c1	none (no result: D3 antag, TSHR antag, B2AR arrestin)
O=C(C#Cc1ccccc1)c1ccco1	D3 antag -100, TSHR antag inconclusive
COC(=O)c1c(NC(=O)c2ccc(Br)s2)sc2c1CCC2	DRD3 agonist 30
Cc1ccnc(NC(c2ccccc2)c2ccc3cccnc3c2O)c1 (centres undefined)	none (no result: TSHR antag, B2AR arrestin)
CCOc1ccc(C2C(C(N)=O)=C(C)Nc3nc(SCc4ccccc4F)nn32)cc1 (centres undefined)	none (no result: D3 antag, TSHR antag, B2AR arrestin)
CCCCn1c(SCC(=O)c2ccc(O)c(O)c2)nc2ccsc2c1=O	none
CCn1c(SCC(=O)NC)nnc1C(C)C	D3 antag -51.6
COc1ccc(C(=O)NCc2ccc3c(c2)CCN3C(=O)c2cccc(C)c2)cc1OC	none (no result: D3 antag, TSHR antag, B2AR arrestin)
CCN1CCN(c2ccc(S(=O)(=O)N3CCCCC3)cc2NC(=O)/C=C/c2ccc(Cl)cc2)CC1	none (no result: TSHR antag, B2AR arrestin)
CCOC(=O)CN(Cc1ccccc1)C(C(=O)NC1CCCCC1)c1ccc(C)cc1 (centres undefined)	none (no result: D3 antag, TSHR antag, B2AR arrestin)
COC(=O)C1=CC(C(=O)c2cccs2)=NN(c2ccc(OC)cc2)C1C(=O)OC (centres undefined)	D3 antag -56
O=C(N[C@@H](Cc1ccccc1)C(=O)CCl)OCc1ccccc1	D3 antag -94, TSHR antag inconclusive
CCCNC(=O)C1(C)CCCN(Cc2csc(-c3ccccc3)n2)C1 (centres undefined)	D3 antag -66, DRD3 agonist 45 (no result: TSHR antag, B2AR arrestin)
N#Cc1ccccc1Cn1c(SCC(=O)Nc2ccc(F)cc2)nc2ccccc21	none (no result: D3 antag, TSHR antag, B2AR arrestin)
COc1ccc(C(Nc2cc(C)ccn2)c2ccc3ccc(C)nc3c2O)cc1 (centres undefined)	D3 antag -77
Cn1cnc([N+](=O)[O-])c1S(=O)(=O)c1ccc(Cl)cc1	D3 antag -67.7
CC(=O)Nc1ccc(OCC(O)CN2CCN(c3cccc(Cl)c3)CC2)cc1 (centres undefined)	DRD3 agonist 34
COc1cc(F)ccc1-c1csc(C(O)(c2ccccc2)C(F)(F)F)n1 (centres undefined)	none (no result: TSHR antag, B2AR arrestin)
Cn1c(C(=O)NCCCN2CCCCCC2)cc2c(=O)n(C)c3ccccc3c21	none
CCCCN(CC)CCNC(=O)c1cc2c(=O)n(C)c3ccccc3c2n1C	D3 antag -73
COc1ccc2[nH]c(=O)c(CN(C(=O)c3cccc(Cl)c3)c3ccccc3OC)cc2c1	none (no result: D3 antag, TSHR antag, B2AR arrestin)
CCOC(=O)C1CCN(c2ccccc2CN2CCN(c3ccccc3OCC)CC2)CC1	D3 antag -75
COc1ccc(N2CCN(c3nc4cc(C)ccc4cc3C=O)CC2)cc1	DRD3 agonist 31
Cc1cccc(OCc2nc(CC(=O)Nc3ccc(C)c(C)c3)cs2)c1	none (no result: D3 antag, TSHR antag, B2AR arrestin)
CC1CC(C)CN(C(=O)COC(=O)c2cncc(Br)c2)C1 (centres undefined)	none
CCCCNC(=O)c1nn(-c2ccc(C)cc2)c(=O)c2c1c1ccccc1n2C	none (no result: D3 antag, TSHR antag, B2AR arrestin)
Cc1c(C(=O)NCc2ccccc2C(F)(F)F)sc(=O)n1Cc1ccc2ccccc2c1	none (no result: TSHR antag, B2AR arrestin)
COc1cc(CNC(=O)c2cnc3c(-c4cccc(C)c4)c(C)nn3c2C)cc(OC)c1OC	none (no result: D3 antag, TSHR antag, B2AR arrestin)
CCn1c(CC(=O)Nc2ccc(Cl)c(Cl)c2)nnc1SCc1ccc(C)cc1	D3 antag -93
O=C(CSc1nc(=O)[nH]c2c1CCCC2)NCc1ccc(Cl)cc1	none (no result: D3 antag, TSHR antag, B2AR arrestin)
CC(C)(C)Cc1c(-c2ccc(Cl)cc2)nc2c(Cl)cc(C(F)(F)F)cn12	DRD3 agonist 37 (no result: TSHR antag, B2AR arrestin)
OC(c1ccccc1)(c1ccccc1)C1CCN(CCCOc2ccc3c(c2)CCCC3)CC1	none (no result: TSHR antag, B2AR arrestin)
CC(C)(C)c1ccc(C(=O)N2CCC2(C)C(=O)Nc2cccc3ccccc23)cc1 (centres undefined)	none (no result: TSHR antag, B2AR arrestin)
O=C(NCCNc1ccc([N+](=O)[O-])cc1)c1ccccc1Cl	D3 antag inconclusive (no result: TSHR antag, B2AR arrestin)
Cn1c(SCc2nnc(-c3ccccc3Br)o2)nc2sc3c(c2c1=O)CCC3	DRD3 agonist 34
N#CCc1ccc(OCCCN2CCC(C(O)(c3ccccc3)c3ccccc3)CC2)cc1	D3 antag -68.2 (no result: TSHR antag, B2AR arrestin)
CCCCSc1nc2sc3c(c2c(=O)n1-c1ccc(C)cc1)CCN(C)C3	TSHR antag -74
O=C(N/N=C/c1ccco1)c1cc(-c2ccc3ccccc3c2)n[nH]1	D3 antag -75
Cc1ccc2ccc(C(Nc3cccc(C(F)(F)F)c3)c3cccnc3)c(O)c2n1 (centres undefined)	D3 antag -127
CCCCCCSc1cc(-c2nc3cc(C)ccn3c2NCCCC)ccc1OC	none
CCCN(C(=O)Cc1coc2cc(OC)ccc12)C1CCS(=O)(=O)C1 (centres undefined)	D3 antag -52
CCOC(=O)N1CCC(Nc2c(Nc3ccc(C)c(C)c3)c(=O)c2=O)CC1	D3 antag -71
O=C(NCc1cccs1)c1nn(-c2ccccc2Cl)nc1CO	none (no result: D3 antag, TSHR antag, B2AR arrestin)
O=C1[C@@H]2Cc3ccccc3CN2C(=O)N1c1cccc(F)c1	DRD3 agonist 37
COc1cc(C(=O)O/N=C2\C=CC(=O)C(C)=C2)cc(OC)c1OC	D3 antag -57
Cc1cc(Br)ccc1OCCOCCN1CCCC1	D3 antag -73
Cc1cc(OCCCCCN2CCCC2)ccc1Cl	none
